Pf growth 48h: inhibits P. falciparum growth in the first generation, 48 h | P. falciparum luciferase growth in erythrocytes, 48 h | Potency, µM (highest dose often 28.7 µM), inactives show at the top dose activity change, negative = inhibition, usual class: inhibitors | 310,000 tested, 5.9% active | AID 504832; also: % is scaled to controls: 0 for no effect and ±100 for the full control effect
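A one-generation exposure of luciferase-tagged malaria parasites in RPMI 1640/Albumax erythrocyte culture, 37 C and 5% CO2. Inhibition is inferred from decreased luminescence after adding detection reagent.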
Pf growth 96h: inhibits malaria parasite growth, 96 h; P. falciparum luciferase reporter growth, 96 h; Potency, µM (highest dose often 28.7 µM), without a hit: at the highest dose activity change, negative = inhibition, most hits filed as inhibitors; 320,000 tested, 6.9% active; also: % is scaled to controls: 0 for no effect and ±100 for the full control effect
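Two-generation exposure (96 h) targets delayed-death phenotype. Reporter parasites carrying integrated firefly luciferase, in red cells at 2% hematocrit and 0.05% parasitemia final, kept at 37 C, 5% CO2; luminescence loss indicates inhibition.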
AMA1-RON2 inh: disrupts binding of P. falciparum AMA1 to RON2 | 360,000 tested, 0.2% active | Potency, µM (titrated, usually from 58.2 µM), for the others: at the top dose activity change, negative = inhibition, most hits filed as inhibitors | AlphaScreen AMA1-biotinylated RON2 peptide binding;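 also: 0% = vehicle wells and -100% = peptide control; nearly all actives have a fitted effect of over 45% in size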
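AMA1 (3D7) with his tag at 25 nM final met compounds first, then biotinylated RON2 peptide at 25 nM; detection used donor plus acceptor beads, 10 µg/mL apiece, read by AlphaScreen after 30 min at room temperature.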
SARS PLP yeast: SARS-CoV PLP inhibition in yeast | S. cerevisiae expressing SARS-CoV PLpro, growth rescue | Potency, µM (top dose mostly 32.9 µM), inactives show at the highest dose activity, positive = growth rescue, usual class: activators | 330,000 tested, 0.19% active; calls by dose curve; also: 0% is about no effect; nearly all actives have a fitted effect of over 55% in size
Active calls of the source: *; u = inconclusive; x = no result given; [ ] = dose if it differs, or a comment. Only some compounds are listed: those with a hit (about 9.4% of all), similar ones and a draw of the others. Unless noted, calls follow the shape of the dose curve; as a rule, active = well fitted curve in the direction sought with a large enough effect; inconclusive = small, poorly fitted or top-dose-only effect, or another doubt; inactive = no such curve, though single readings can be large; an effect the other way counts as inactive or inconclusive. Potency is read from the fitted curve at half-maximal effect.

SMILES	Pf growth 48h	Pf growth 96h	AMA1-RON2 inh	SARS PLP yeast
O=C(NC1CCCC1)C(c1ccncc1)N(C(=O)c1ccco1)c1ccccc1 (centres undefined)	-38%	6%	3%	14%
CC1Oc2ccccc2N(CC(=O)NCc2ccc3c(c2)OCO3)C1=O (centres undefined)	35%	12µM*	0%	1%
Cc1ccc(C)c(OCC(=O)NC(Cc2c[nH]c3ccccc23)C(=O)O)c1 (centres undefined)	6%	-4%	-5%	1%
NC(=O)C1(N2CCCCC2)CCN(CC(=O)Nc2cc(Cl)ccc2Cl)CC1	12µM*	18%	3%	3%
NC[C@@H]1O[C@H](C23CC4CC(CC(C4)C2)C3)Cc2c1ccc(O)c2O	9.3µM*	5.9µM*	2%	-3%
COc1ccc(C(CNC(=O)c2oc3ccc(Cl)cc3c2C)N2CCCCC2)cc1 (centres undefined)	u	u	11%	0%
COC(=O)C1CCN(C(=O)CSc2nnc(-c3ccncc3)o2)CC1	13%	5.2µM*	-6%	5%
COc1ccc(OCC(=O)Nc2cccc(-c3nc4ccccc4[nH]3)c2)cc1	u	12µM*	-14%	-20%
COc1ccccc1NC(=S)N(Cc1ccco1)Cc1cc2cccc(C)c2[nH]c1=O	u	-4%	-24%	16%
S=C(Nc1cccc2ccccc12)NN1CCOCC1	-10%	u	-1%	2%
O=C(CCCCC(=O)NCc1cccs1)NCc1cccs1	7%	u	-4%	3%
Cc1ccnn1CCC(=O)N1CCCC(Nc2ccc(C(C)C)cc2)C1 (centres undefined)	x	x	-7%	x
COC(=O)CCC(=O)OC1(C)C(=O)C=C2C=C(C3CC3)N(C3CCCC3)C=C2C1=O (centres undefined)	u	7.4µM*	1%	-4%
CN(C)c1ccc(N=Nc2ccccc2C(=O)OCC(=O)N2CCCCCC2)cc1	-2%	0%	18µM*	-43%
COC(=O)C(Cc1ccccc1)NC(=O)CNS(=O)(=O)c1ccc(Br)cc1 (centres undefined)	108%	24%	-4%	1%
O=C(OCC(=O)N1CCN(c2ccccc2)CC1)c1cnc(Cl)c(Cl)c1	-6%	4%	x	-10%
O=C(NCCCN1CCCC1=O)c1cc(S(=O)(=O)N2CCN(c3ccccc3)CC2)ccc1Cl	x	x	5%[11.6 µM]	x
BrC(=C\c1ccccc1)/C=N/Nc1nc(N2CCOCC2)nc(N2CCOCC2)n1	7.4µM*	u	-3%	-46%
c1ccc(Cn2c(CNc3nc4ccccc4n3CCN3CCOCC3)nc3ccccc32)cc1	12µM*	9%[5.75 µM]	15%	-3%
Cc1ccc(S(=O)(=O)CC(CN2CCCCC2)N2CCCCC2)cc1 (centres undefined)	8.3µM*	u	46%	-1%
CCOC(=O)c1c(-n2c(C)cc(C=C3C(=O)NC(=S)NC3=O)c2C)sc2c1CCCC2	12µM*	12µM*	8%	-15%
COc1ccc2[nH]c3c(=O)n(CCCC(=O)NC4CCC(C)CC4)c(=S)[nH]c3c2c1 (centres undefined)	19%	10%	127%	0%
CCSc1nnc(NC(=O)c2c(-c3ccccc3Cl)noc2C)s1	x	5.9µM*	-9%	-14%
CC(C)CC(=O)NC(=S)Nc1nc(-c2cccc3ccccc23)cs1	-6%	13µM*	-28%	3%
COc1cccc(CN2CCN(Cc3cc(OC)c(OC)cc3[N+](=O)[O-])CC2)c1	u	64%	u	5%
SMILES	Pf growth 48h	Pf growth 96h	AMA1-RON2 inh	SARS PLP yeast
Cc1cccc(NC(=O)NCCN2C(=O)C3C4C=CC(C4)C3C2=O)c1 (centres undefined)	x	12µM*	-7%	-5%
CNC(=S)NNC(=O)c1sccc1OCc1ccc(Cl)cc1Cl	0%	55%	53%	-2%
CN(C)c1cccc(C(=O)N/N=C/c2ccoc2)c1	x	x	5%	x
CCOc1ccccc1NC(=O)CSc1ccc([N+](=O)[O-])cc1	2.9µM*	2.3µM*	-12%	2%
CC1CCN(CCCCOc2ccc([N+](=O)[O-])cc2)CC1	u	u	-1%	-2%
CSCC[C@H](NC(=O)c1cccnc1)c1nnc2ccccn12	12%	42%	14%	0%
CCN(CC)c1ccc(S(=O)(=O)Nc2cc(Cl)ccc2Cl)cc1NC(=S)NC(=O)C1CCCC1	-10%	-27%	-2%[11.6 µM]	-7%
CCCCCN(C(=O)CCC(=O)OCc1ccccc1Cl)c1c(N)n(CCCC)c(=O)[nH]c1=O	40%	-10%	-2%	0%
Cc1ccc2c(c1)[nH]c1c(N3CCN(Cc4ccc5c(c4)OCO5)CC3)ncnc12	2.9µM*	x	x	-6%
COc1cccc(Nc2nnc(SCN3C(=O)c4ccccc4C3=O)s2)c1	63%	140%	-9%	4%
Cc1ccc(NCC(=O)Nc2ccc(F)c(Cl)c2)cc1S(=O)(=O)N1CCOCC1	x	x	-1%	x
Cc1nn(Cc2ccccc2)c(C)c1NC(=O)CCCn1nc([N+](=O)[O-])c(Cl)c1C	-22%	u	-24%	-2%
Cc1ccc(C2C3CN(C(C)C)CC=C3C(C#N)=C(N)C2(C#N)C#N)cc1 (centres undefined)	8.3µM*	0%	31%	1%
O=C1CCN(Cc2ccccc2)S(=O)(=O)c2c(F)cc(F)cc21	2%	38%	-4%	0%
O=C(NC1CCCC1)c1cnn2c(C(F)(F)F)cc(-c3ccc4c(c3)OCO4)nc12	-20%	50%	0%	-7%
CC(=O)c1c(C)[nH]c(C(=O)Nc2ccc(F)c(F)c2F)c1C	13µM*	u	-23%	-1%
CCN1CCN(c2cc(C)c3cc(NC(=O)CCC(=O)Nc4ccc(OC)c(OC)c4)ccc3n2)CC1	u	-29%	-9%	2%
O=C(COc1ccc([N+](=O)[O-])cc1)NC(C(=O)O)C(O)c1cccc([N+](=O)[O-])c1 (centres undefined)	52%	10%	10%	1%
CCOC(=O)Cn1c(=N)n(CCOc2ccc3ccccc3c2)c2ccccc21	-29%	x	-10%	2%
Cc1c(NS(=O)(=O)c2ccccc2F)c(=O)n(-c2ccccc2)n1C	3%	13%	17%	3%
ClC(Cl)(Cl)c1nc(N/N=C/c2ccncc2)c2ccccc2n1	2.3µM*	u	16%	1%
O=C(NC(=S)NCC1CCCO1)c1ccc([N+](=O)[O-])cc1 (centres undefined)	25%	0.59µM*	6%[11.6 µM]	9%
Cc1onc(-c2ccccc2)c1C(=O)Nc1cccc(OC(C)C)c1	-6%	13µM*	-16%	-2%
CCc1cccc(CC)c1NC(=S)NCCc1c(C)[nH]c2ccccc12	13µM*	13µM*	51%	3%
CCCS(=O)(=O)N1CCN(Cc2ccc3c(c2)c2ccccc2n3CC)CC1	9.3µM*	35%	0%[11.6 µM]	-16%

From PubChem
